Screens from PubChem BioAssay.
This is a sample that favours compounds with a hit; in the whole collection about 3% have one here.
m-calpain inh: inhibitors of pig calpain II; purified calpain II, fluorogenic peptide substrate, 30 min; inhibition, % at 16 µM; 0.37% of 220,000 active; AID 1236;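 active = inhibition above about 50%, limit read from the data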
zVAD death inh: blocks zVAD induced death of L929 cells | L929 zVAD necroptosis rescue, ATP luminescence, 24 h; with zVAD 60 µM | viability rescue, % at 10 µM | 0.38% of 220,000 active;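 active = activation, scaled between plate controls, above about 75%, limit read from the data; inactive = activation under that limit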;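 also: 0% = zVAD with DMSO and 100% = DMSO alone without zVAD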
14-3-3 Bad inh: disrupts binding of bovine 14-3-3 zeta to phospho-Bad peptide; P63103; inhibition, % at 21.7 µM; AID 781; 0.71% of 220,000 active; TR-FRET 14-3-3zeta/Dy647-pBad peptide displacement, 1 h;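 active = inhibition above about 70%, limit read from the data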;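 also: 0% = full 14-3-3 plus peptide FRET controls and 100% = background without 14-3-3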
TNF death inh: TNF-alpha cell death inhibition in Jurkat FADD-/- cells | activation (protection from cell death), % at 10 µM | 0.068% of 220,000 active | Jurkat FADD-/- TNF necroptosis rescue, ATP luminescence, 24 h; 0 = TNF only, 100 = no-TNF cells;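 active = activation, meaning protection from cell death, of at least 50% relative to plate controls; inactive = activation below 50%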;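 also: necroptosis triggered by 40 ng/mL TNF-alpha added together with compound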
ROMK mod: human ROMK K+ channel modulation, primary screen. P48048. Tet-inducible ROMK, thallium flux fluorescence; actives lie on both sides. B-score at 10 µM. 2% of 130,000 active. AID 1918;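 active = signal ratio slope over the read window, or its plate-corrected B-score, at least 3 SD from the plate mean, either direction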;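 also: B-score of the F/F0 ratio slope over 7 to 12 s after thallium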
Target sequence (P48048 whole entry, looked up): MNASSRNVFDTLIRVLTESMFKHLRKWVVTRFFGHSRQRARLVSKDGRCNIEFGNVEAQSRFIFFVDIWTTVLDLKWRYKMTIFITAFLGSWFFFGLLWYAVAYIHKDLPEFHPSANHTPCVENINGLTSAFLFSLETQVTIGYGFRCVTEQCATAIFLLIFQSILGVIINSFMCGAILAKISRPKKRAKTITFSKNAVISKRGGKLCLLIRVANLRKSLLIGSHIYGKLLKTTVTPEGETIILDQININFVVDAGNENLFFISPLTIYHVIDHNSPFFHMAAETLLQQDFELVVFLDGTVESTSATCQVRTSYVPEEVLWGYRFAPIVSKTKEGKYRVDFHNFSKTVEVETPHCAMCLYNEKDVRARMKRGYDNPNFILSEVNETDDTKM
Efa HMGR inh: inhibitors of class II HMG-CoA reductase from Enterococcus faecalis; purified E. faecalis HMGR, NADPH absorbance 340 nm kinetic; inhibition, % at 10 µM; 0.41% of 190,000 active; AID 1066;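 active = inhibition above a set limit, the median over all tested compounds plus 3 SD, cut at about 9.5% in these data; inconclusive = no clear call, values can overlap the other calls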;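 also: enzyme runs in reverse so mevalonate oxidation gives rising NADPH absorbance; 0% = complete reaction with DMSO and 100% = background rate lacking mevalonate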
ROMK retest: confirmation of human ROMK potassium channel modulators. shares compounds with ROMK mod. ROMK thallium flux, fluorescence ratio; stronger effect = lower value. normalized thallium flux (F/F0 slope) at 10 µM. 54% of 3,000 active. AID 1917;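 active = Flux at 10 µM at least 3 SD below or above vehicle control mean in one or both replicates; inconclusive = no clear call, values can overlap the other calls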
* hit, by the source's call; i = inactive; u = inconclusive; x = not tested or not shown.

SMILES	m-calpain inh	zVAD death inh	14-3-3 Bad inh	TNF death inh	ROMK mod	Efa HMGR inh	ROMK retest
O=C(NC(Nc1nc2ccc([N+](=O)[O-])cc2s1)(C(F)(F)F)C(F)(F)F)c1cccnc1	38	4	-2	-11	-1.6	4	x
O=C(CSc1nc2ccccc2o1)N1CCN(S(=O)(=O)c2ccc3ccccc3c2)CC1	-54	0	-7	1	-3.6*	-1	0.076
Cc1noc(NC(=O)c2c(-c3c(Cl)cccc3Cl)noc2C)c1[N+](=O)[O-]	-3	-1	-10	-2	x	x	x
COc1ccc(-c2cc3ccccc3n2CC(O)CN2CCC(C)CC2)cc1 (centres undefined)	5	0	28	0	-2*	2	0.057*
CC1(C)CC(=O)C2=C(C1)OC(N)=C(C#N)C2CCc1ccccc1 (centres undefined)	7	0	-5	-1	-5.1*	-6	0.072
COc1cccc(N2CC(O)=C(c3nc4ccccc4s3)C2=N)c1	-27	0	-10	-10	3.3*	1	u
O=C(Cn1cc(C(=O)c2ccco2)c2ccccc21)NC1CC1	39	-2	16	0	0.0053	-6	x
O=C(Cn1cnc2cc([N+](=O)[O-])ccc2c1=O)NC1CCS(=O)(=O)C1 (centres undefined)	-13	3	6	0	0.34	-4	x
Cc1ccc(-c2nn(-c3ccccc3)cc2CSC(=N)N)cc1	7	17	-7	-25	x	1	0.052*
CCOc1ccc(-c2nc(C#N)c(NCc3ccco3)o2)cc1	-108	0	2	1	0.67*	-10	0.086
CC(C)Cn1nc(NC(=O)c2cccs2)c2cc3ccccc3nc21	-14	2	3	2	x	x	x
C/C(=N\NC(=O)c1ccccc1)c1cc2cc([N+](=O)[O-])ccc2oc1=O	15	0	-7	-2	-2.9*	-1	0.055*
Cc1ncsc1C(=O)N1CCCC(CNS(=O)(=O)c2cccs2)C1 (centres undefined)	9	30	-8	0	0.089	-4	x
CN1CCC(N(C)C(=O)/C(C#N)=C/c2ccc(OC(F)F)cc2)CC1	-20	0	-7	0	x	x	0.046*
CCOC(=O)Nc1nc(-c2ccccc2)c(C(=O)c2ccccc2)s1	7	-1	-40	-16	3.6*	-1	0.082
CCN1C(=O)S/C(=C/c2c(OCc3ccc(C(=O)O)cc3)ccc3ccccc23)C1=O	37	0	1	1	3.9*	-2	0.091
Cc1ccc(OCCNC(=O)C(=O)NCc2ccco2)cc1	13	5	-6	-7	3*	9	0.1*
O=C(NC(=S)N1CCCCCC1)c1ccccc1Cl	-23	1	-22	0	0.31	-3	x
N#CC1=C(N)NC(SCc2ccc(Br)cc2)=C(C#N)C12CCCCC2	24	1	-19	3	-3.9*	-9	0.077
Cc1cccc(CN2CCN(C(=O)CCl)CC2)c1	-5	1	20	-11	x	-4	x
CCn1cc(C(=O)OCC(=O)OC2CC(C)CCC2C(C)C)c(=O)c2ccc(C)nc21 (centres undefined)	30	0	9	-1	2.7*	-4	0.064*
CCc1cc2c(Sc3nc4ccccc4s3)ncnc2s1	18	0	-10	-25	x	-3	x
C=CCn1c2ccccc2c2nnc(SCCCn3c(=O)[nH]c4ccccc43)nc21	28	0	15	-7	x	-9	0.065*
CCCCCCNCc1c(F)cccc1Cl	-3	1	-22	2	0.93	-4	x
OCCNCc1ccc(OCc2ccc(Cl)cc2Cl)cc1	20	34	-4	-2	-1	-1	x
SMILES	m-calpain inh	zVAD death inh	14-3-3 Bad inh	TNF death inh	ROMK mod	Efa HMGR inh	ROMK retest
CCn1cc(S(=O)(=O)Nc2ccc3c(c2)OCCO3)cn1	10	0	-11	0	-0.36	-4	x
CC(C)(C)NC(=S)NC1CC1	2	1	-10	0	x	x	x
CCOc1ccc2nc(NCCCNC(=O)c3cc(OC)c(OC)c(OC)c3)c(C#N)cc2c1	-301	1	0	-7	x	x	0.074
COc1cccc(-n2c(=O)n(Cc3ccccc3)c(=O)c3[nH]cnc32)c1C	-14	0	-4	-1	-0.075	x	x
O=C(O)CCn1cc(/C=C2\NC(=S)N(c3ccccc3)C2=O)c(-c2ccc(Br)cc2)n1	-24	2	9	1	0.29	-7	x
O=[N+]([O-])/C(C(Cl)=C(Cl)Cl)=C(/NC1CC1)Sc1ccccc1	-4	3	6	-1	1.6	0	x
Cc1ccccc1OCc1nc2ccccc2c(=O)n1/N=C/c1c[nH]c2ccccc12	-17	3	-10	2	0.4	0	x
COc1ccc(Cn2nnnc2C(c2cc3cc(C)ccc3[nH]c2=O)N2CCN(C)CC2)cc1 (centres undefined)	-44	0	-2	1	-3	-3	0.076
CCOC(=O)C(CC)Sc1nc2c(cnn2-c2ccccc2)c(=O)[nH]1 (centres undefined)	-28	1	0	1	x	-2	x
COCCCNC(=O)c1c(N)n(/N=C/c2cccnc2)c2nc3ccccc3nc12	-190	9	9	-14	-0.017	-4	u
Cc1nnc(N2CCN(C)CC2)c2nn(-c3ccc(Cl)cc3)c(C)c12	x	0	x	-5	x	x	x
Cc1ccc(OC(=S)Nc2ccc(O)cc2)cc1	26	-1	-1	-9	-5.1*	-5	0.043*
Cc1ccc(C2C(C#N)=C(N)Oc3nc(-c4ccccc4)[nH]c32)o1 (centres undefined)	-17	0	-3	-6	x	-10	u
COC(=O)CSC1=C(C#N)C(c2ccc(C)o2)CC(=O)N1 (centres undefined)	25	-2	-4	-5	2.7*	1	0.077
Cc1cc(C)nc(NC(=O)/C=C/c2ccccc2Cl)n1	12	0	-5	-4	x	6	x
CC1=Nc2cc(C(=O)NCCCOC(C)C)ccc2Sc2ccccc21	-24	8	-8	-3	2.9*	-4	0.091
O=C(CSc1nc2sc3c(c2c(=O)n1-c1ccccc1)CCCC3)NCc1ccco1	-15	0	3	3	x	-11	x
Cc1nnc(Sc2cc(NCCO)c([N+](=O)[O-])c3nonc23)s1	82*	2	-7	-18	-7.2*	-3	0.057*
CS(=O)(=O)n1nc(OC(=O)c2cc(Br)ccc2Cl)cc1N	7	0	68	0	-3*	-2	0.054*
CC(C)(C)c1ccc(/C=N/NC(=S)Nc2cccnc2)cc1	21	0	-15	-1	1.8	-3	x
